Test results as given in PubChem BioAssay AID1508600 (Functional Genomics Laboratory (NCATS/FGL), 2020).
Out of some 53,000 sequences screened, about 3,700 (7%) were called active.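 The calls were made as follows: active = gene knockdowns whose robust z-score for IL-1 alpha signal is at least 2 or at most -2, so actives lie on both sides; inactive = the rest.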 Shown is part of a subset that was picked to be rich in actives.

Assay: Components of the Cytosolic LPS Sensing Pathway: Gene Identification via Genome-wide siRNA Screen;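 also: robust z of the log signal after scaling to non-targeting control siRNA wells of the plate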
Conditions: RAW264.7 macrophages, IL-1a HTRF, actives lie on both sides, screened at 100 nM (by protocol), cells primed 5 h with Pam3CSK4 first
Procedure, shortened: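 Using IL-1a HTRF as read-out, the screen measured release from RAW264.7 cells after 48h siRNA knockdown (100 nM), 5 h Pam3CSK4 priming and 24 h cytosolic LipidA. Values were expressed relative to negative-control wells as robust z-scores.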

Sequence | z-score
GCAGCAUGCCUGAAUAUUUTT against Prcp | 0.172 (inactive)
CCGCCAGACCUUCAUUACCTT against Chia1 | -0.515 (inactive)
GGAAGACAGGGACAAUACCTT against Car15 | -2.36 (active)
GCUACAUAAUUCCGAAGUUTT against Fmr1 | 2.23 (active)
GGAGAUACAUUGGUAGGUATT against Idua | -0.469 (inactive)
GGAUGCCUUCUAUACACUATT against Hras | -1.33 (inactive)
GCUGGUUUUGAACUGUACATT against Flt4 | 0.155 (inactive)
GGUUAGUUCCUUAAAUUCCTT against BC016579 | 1.21 (inactive)
GGAUCUUCUCUGCCUAUAUTT against Arpc1b | -1.42 (inactive)
GGAGACUCCUAAGAAGCAGTT against Cc2d1a | 0.445 (inactive)
GGUACAGUUACGGUCAAAUTT against Zfp952 | 0.739 (inactive)
GCACUCUGUUCAGCUAAAATT against Tafa3 | 2.16 (active)
GGAAAACACACUUUUCUUUTT against Thap2 | -0.119 (inactive)
GCUUCCAGUCAGUGGUUACTT against Rara | 1.07 (inactive)
CGUGCUGGUAACGGAAUUGTT against Ptger2 | 2.29 (active)
GCAGAAUAGCUGAUGACAGTT against Galnt15 | -0.155 (inactive)
GCCGUUUUAAGAUACCGAUTT against Pde1c | 0.642 (inactive)
CGGAAUGUAGGACACGAAUTT against Ltb | -0.267 (inactive)
CCAUUCGAUACCUCGUGCATT against Dhps | -0.249 (inactive)
GGGCAGGAAAAAAAAUUCATT against Vps13b | 1.68 (inactive)
GGCAUCAAAGACAAUACAATT against Vmn1r15 | 3.19 (active)
GGACGAGAACGAUAAUUACTT against Dsc2 | 0.335 (inactive)
CCAAUUUUGUCAUAGGACATT against Plbd1 | -0.107 (inactive)

Sequence | z-score
CCAGAAGAACAAGGAAGUATT against Gm6460 | -0.914 (inactive)
GGGCAUUAGGGUGGUAGCATT against Gapdhs | -0.826 (inactive)
CCGUGUUAGAGUUUUCGACTT against Top3b | 1.2 (inactive)
GGUGAUGCGAUCUUCUUUATT against Anxa10 | 1.76 (inactive)
GGCACUGAGGUUGUUCAGGTT against Eif3h | 0.806 (inactive)
CCAUUGGAUCCAUUCCUAUTT against Plcd3 | -0.984 (inactive)
GGCCAUGUUCCACACAUUATT against Grm1 | 1.49 (inactive)
GGAAAGAGAAAAACAACCATT against Cngb3 | -0.522 (inactive)
CCUAGUACUUCGAAGAAAGTT against Tmem255a | -2.62 (active)
GGAAAUAAUUCACUCACCATT against Eya1 | -2.99 (active)
GCGUUUGGGCCGGAAGAAATT against Smo | 0.57 (inactive)
GGUCUUUGUUAAGAAUCCUTT against Myo1f | -0.496 (inactive)
GGAAUAUGAGAAAAUGAGCTT against Ctsc | 0.239 (inactive)
GGUCUGAAAAUGGAAUACCTT against Vps13a | 1.8 (inactive)
GGUGAAGCCAGUUUCUUUATT against Traf3ip2 | 0.107 (inactive)
GCUCUUCCGCACUUUCAUUTT against H2al1m | 1.37 (inactive)
GCGGAGAGAUCAAAGCGAUTT against Iltifb | -2.05 (active)
GGCAACAGCAUCCUACUCUTT against Olfr652 | -2.12 (active)
GGUACUACAAGCUAGCUGUTT against Scd4 | -0.114 (inactive)
GGUAUUGACAGGGAUCUGATT against Limk1 | 1.19 (inactive)
GGAAAGUGCAUCAUAGACATT against Thrb | 0.153 (inactive)
GGCCUCCUAACAAUUCAGCTT against Foxp1 | 0.0693 (inactive)
GUGCAUUGUCUUUUGUAGATT against Olfr1095 | -0.753 (inactive)

Sequence | z-score
GGCCAACAUCUGCUAUGUCTT against Hao2 | -2.58 (active)
GAAUCUGGUGAAGUAUUAUTT against Phip | 0.518 (inactive)
GGAGUACGACUACUACGGUTT against Sfrp5 | 0.83 (inactive)
GCGGCCACGGGACGGCGGUTT against Hmx2 | -0.455 (inactive)
CCUUUAGAGGAAUUCACUUTT against Npas2 | -0.576 (inactive)
GCACGUCCAUUCUGCUUUCTT against Smco4 | 2.4 (active)
CCUUGUUUGAAUAACGAACTT against 5830427D03Rik | -1.73 (inactive)
CCAAUAACUACUCAUACCCTT against Ints1 | 0.105 (inactive)
CCUCGAACCAAGAUGUUCATT against Pdzrn3 | 0.851 (inactive)
GCUGAUGUUAAAUUCGCAGTT against Serpinb3b | 1.33 (inactive)
GGAUCCACAGUCAUUCAGATT against Sike1 | 1.13 (inactive)
GCUGGUUGUAGUAAAACAGTT against Resf1 | -1.29 (inactive)
GGGUACGUGAAGAAACUUCTT against Meig1 | -2.23 (active)
CCUUAAUAAAUCUAGUGGCTT against Stmn3 | -0.567 (inactive)
GGGUGUGAAGUCAUGGUAUTT against Trmt9b | 0.503 (inactive)
GCUAGAGACGAGAAGAUGATT against Ano10 | -2.47 (active)
GGCCUAAGCAAGUUGCGCATT against Fbxl8 | 1.5 (inactive)
CGGGCUACCAUUAUGGUGATT against Atp6ap2 | 0.382 (inactive)
GGACUUUUCUUUUGGAAGGTT against Nbl1 | -0.08 (inactive)
CGCUCGUUACCUAAAGCAGTT against Nwd1 | -2.78 (active)
GCCUUUCUCGUUCCUAUAGTT against Plgrkt | -2.42 (active)
GCCACUGGUUCACCAUGCATT against Ugt1a9 | -0.52 (inactive)
CGACUGUCGUUUGUUGAUGTT against Tktl2 | -0.766 (inactive)
